Source: PubChem
SARS 3CLpro inh: SARS-CoV 3CLpro protease inhibition | inhibition, % at 6 µM | recombinant SARS-CoV 3CLpro, quenched FRET peptide cleavage | hit rate 0.14% among 290,000 | P0C6X7; in the data active means inhibition above about 12%
BoNT F protease: blocks Botulinum neurotoxin F light chain protease; Multiplex microsphere protease cleavage assay, flow cytometry; inhibition, % at 10 µM; hit rate 0.22% among 360,000; in the data active means inhibition above about 35%, passing the limit was not always enough; inconclusive means no clear call, values can overlap the other calls; further: plate controls were buffer without enzyme for full effect and enzyme alone for no effect
BJeLR viability: kills HRASV12-expressing BJeLR cells | BJeLR (HRASV12) viability, CellTiter-Glo ATP luminescence, 48 h | inhibition, % (concentration not given with the values) | hit rate 0.17% among 300,000 | AID 1554; in the data active means inhibition above about 50%; inconclusive means no clear call, values can overlap the other calls
Anthrax LF inh2: anthrax lethal factor protease inhibition. inhibition, % at 10 µM. P15917. hit rate 0.12% among 360,000. multiplex microsphere protease cleavage assay, LF; further: plate controls were buffer without enzyme for full effect and enzyme alone for no effect
Target sequence (P15917 whole entry, looked up): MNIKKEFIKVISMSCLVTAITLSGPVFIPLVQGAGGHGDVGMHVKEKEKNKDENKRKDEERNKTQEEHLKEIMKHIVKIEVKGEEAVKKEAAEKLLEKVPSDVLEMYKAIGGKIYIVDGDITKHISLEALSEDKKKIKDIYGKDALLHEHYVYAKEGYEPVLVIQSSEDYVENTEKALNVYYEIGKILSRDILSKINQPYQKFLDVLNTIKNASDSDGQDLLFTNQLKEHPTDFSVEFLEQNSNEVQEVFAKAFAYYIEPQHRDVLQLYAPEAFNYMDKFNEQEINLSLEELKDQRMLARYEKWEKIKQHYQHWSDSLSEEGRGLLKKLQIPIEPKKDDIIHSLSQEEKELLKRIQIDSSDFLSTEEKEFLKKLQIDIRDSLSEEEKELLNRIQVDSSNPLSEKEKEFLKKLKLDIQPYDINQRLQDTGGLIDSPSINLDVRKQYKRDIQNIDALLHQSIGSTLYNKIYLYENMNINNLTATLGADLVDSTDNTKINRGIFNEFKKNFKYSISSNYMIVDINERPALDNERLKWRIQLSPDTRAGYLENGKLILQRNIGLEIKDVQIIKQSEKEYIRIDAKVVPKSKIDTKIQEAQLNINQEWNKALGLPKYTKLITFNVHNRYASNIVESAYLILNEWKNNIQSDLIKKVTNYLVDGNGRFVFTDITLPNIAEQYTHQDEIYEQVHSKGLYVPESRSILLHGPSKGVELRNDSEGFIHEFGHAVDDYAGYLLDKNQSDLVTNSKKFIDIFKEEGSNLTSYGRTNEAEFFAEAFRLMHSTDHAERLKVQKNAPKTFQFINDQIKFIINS
BoNT-A LC inh2: inhibitors of Botulinum neurotoxin A light chain protease; multiplex microsphere protease substrate cleavage, flow cytometry; inhibition, % at 10 µM; hit rate 0.17% among 360,000; AID 588499; further: plate controls were buffer without enzyme for full effect and enzyme alone for no effect
Bead autofluor: flagged as autofluorescent in microsphere protease counterscreen. compound autofluorescence counterscreen, microsphere flow cytometry; active compounds read high. fluorescence intensity (no concentration beside the values). hit rate 3.1% among 360,000; in the data active means fluorescence intensity above about 16000; inconclusive means no clear call, values can overlap the other calls
Starred values were filed as active, the others as inactive. A selection: hits, their analogues and other compounds. The true share with any hit is near 3.6%. Unless noted, no stated cut-off is given here; in the data, active means inhibition above about 30%; inconclusive means no clear call, values can overlap the other calls; inactive means below that.

Screening CCN(CC)CCN1C(=O)C(=O)/C(=C(/O)c2c(C)[nH]c(C(=O)OC)c2C)C1c1cccc(OC)c1 (configuration not stated) returned SARS 3CLpro inh 0, BoNT F protease -4, BJeLR viability -2, Anthrax LF inh2 -4, BoNT-A LC inh2 -4 and Bead autofluor 18213*.
COc1ccc(NC(=O)CSc2nnc(-c3ccccn3)n2-c2ccccc2)cc1OC was read as SARS 3CLpro inh 2, BoNT F protease 6, BJeLR viability -10, Anthrax LF inh2 -5, BoNT-A LC inh2 6 and Bead autofluor 20651*.
`CCn1c(SCC(=O)Nc2ccccc2OC)nnc1-c1cnccn1` gave SARS 3CLpro inh -1, BoNT F protease -2, BJeLR viability 9, Anthrax LF inh2 -4, BoNT-A LC inh2 -1 and Bead autofluor 16989*.
Screening Brc1ccc(Oc2nnnn2-c2ccccc2)cc1 returned SARS 3CLpro inh -2, BoNT F protease 9, BJeLR viability -8, Anthrax LF inh2 -1, BoNT-A LC inh2 -1 and Bead autofluor 4232.
COc1ccc(NC(=O)C(C)N2c3cccc4cccc(c34)S2(=O)=O)cc1 (configuration not stated) was read as SARS 3CLpro inh 1, BoNT F protease -1, BJeLR viability 0, Anthrax LF inh2 -1, BoNT-A LC inh2 2 and Bead autofluor 22225*.
`N#Cc1ccc(NC(=O)C2CC(c3ccc(F)cc3)=NO2)cc1` (configuration not stated) gave SARS 3CLpro inh 2, BoNT F protease -3, BJeLR viability -2, Anthrax LF inh2 -2, BoNT-A LC inh2 0 and Bead autofluor 22651*.
For COC(=O)c1oc2ccc(Br)cc2c1-n1cccc1 the results were SARS 3CLpro inh -1, BoNT F protease -1, BJeLR viability -2, Anthrax LF inh2 -13, BoNT-A LC inh2 0 and Bead autofluor 2560.
`CCOc1ccc(CN2CCC(=O)NC2=O)cc1` gave SARS 3CLpro inh 1, BoNT F protease 4, BJeLR viability -8, Anthrax LF inh2 -9, BoNT-A LC inh2 6 and Bead autofluor 17829*.
`Cc1cc2nc(SCC(=O)Nc3nonc3C)c3c(c2cc1C)CCCC3` gave SARS 3CLpro inh 2, BoNT F protease 3, BJeLR viability -4, Anthrax LF inh2 0, BoNT-A LC inh2 inconclusive and Bead autofluor 22694*.
Screening O=C(CSc1nc2ccccc2c(=O)n1CC1CCCO1)NCC1CCCO1 (configuration not stated) returned SARS 3CLpro inh -3, BoNT F protease 8, BJeLR viability -8, Anthrax LF inh2 -8, BoNT-A LC inh2 inconclusive and Bead autofluor 17453*.
COc1cccc(Nc2nc3ccccc3nc2NS(=O)(=O)c2cccs2)c1 was read as SARS 3CLpro inh 1, BoNT F protease -2, BJeLR viability 10, Anthrax LF inh2 -6, BoNT-A LC inh2 inconclusive and Bead autofluor 22498*.
Cc1ccc(S(=O)(=O)N2CCC(C(=O)N3CCC[C@H]3C(=O)NC3CCS(=O)(=O)C3)CC2)cc1 (some centres not stated) was read as SARS 3CLpro inh -1, BoNT F protease -1, BJeLR viability -2, Anthrax LF inh2 -4, BoNT-A LC inh2 inconclusive and Bead autofluor 23712*.
For O=C(CCN1C(=O)c2ccccc2C1=O)N1CCN(c2ccccc2)CC1 the results were SARS 3CLpro inh 2, BoNT F protease 8, BJeLR viability 3, Anthrax LF inh2 -2, BoNT-A LC inh2 0 and Bead autofluor 9485.
For COc1ccc(S(=O)(=O)N2c3ccc(F)cc3CCC2C)cc1 (configuration not stated) the results were BoNT F protease 9, BJeLR viability 62*, Anthrax LF inh2 -9, BoNT-A LC inh2 -3 and Bead autofluor 3637.
`COc1cc(C2CC(=O)N(CC(=O)NCC3CCCO3)c3ccccc3S2)cc(OC)c1OC` (configuration not stated) gave SARS 3CLpro inh 0, BoNT F protease -1, BJeLR viability -6, Anthrax LF inh2 1, BoNT-A LC inh2 0 and Bead autofluor 2706.
`Cc1cc(=O)oc2cc(OCC(=O)Nc3nnc(C(C)C)s3)ccc12` gave SARS 3CLpro inh 6, BoNT F protease -10, BJeLR viability 8, Anthrax LF inh2 -2, BoNT-A LC inh2 -1 and Bead autofluor 4895.
Screening CCNc1nc(NC(C)C)nc(NS(=O)(=O)c2ccc(Cl)cc2)n1 returned SARS 3CLpro inh -3, BoNT F protease -1, BJeLR viability 10, Anthrax LF inh2 -1, BoNT-A LC inh2 1 and Bead autofluor 22725*.
Screening O=C(NCC1CC1)c1cccc2c1C(=O)c1ccc(N3CCCC3)cc1S2(=O)=O returned BoNT F protease -1, Anthrax LF inh2 2, BoNT-A LC inh2 2 and Bead autofluor 4247.
Screening C=C(C)CSc1nnc(-c2cccc(Cl)c2)n1N returned SARS 3CLpro inh -7, BoNT F protease 5, BJeLR viability -1, Anthrax LF inh2 -3, BoNT-A LC inh2 4 and Bead autofluor 21220*.
For O=C(CN1CCN(c2nc(-c3ccc(F)cc3)cs2)CC1)NCc1ccc2c(c1)OCO2 the results were SARS 3CLpro inh 6, BoNT F protease -2, BJeLR viability 10, Anthrax LF inh2 -2, BoNT-A LC inh2 0 and Bead autofluor 23682*.
CN(Cc1ccc(Cl)s1)C(=O)CSc1nnc(C2CC2)n1C1CC1 was read as BoNT F protease -11, Anthrax LF inh2 -13, BoNT-A LC inh2 -1 and Bead autofluor 3583.
CC(C(=O)Nc1ccccc1C(=O)N1CCCC1)n1nnc2ccccc21 (configuration not stated) was read as SARS 3CLpro inh -3, BoNT F protease -5, BJeLR viability 6, Anthrax LF inh2 0, BoNT-A LC inh2 -3 and Bead autofluor 21214*.
Screening CCc1ccc(C(=O)NC(CCSC)C(=O)OC)cc1 (configuration not stated) returned SARS 3CLpro inh 0, BoNT F protease -1, BJeLR viability 2, Anthrax LF inh2 1, BoNT-A LC inh2 0 and Bead autofluor 4218.
Screening Cc1ccc(-c2nnc(SCC(=O)CC(=O)Nc3ccccc3)n2-c2ccccc2)cc1 returned SARS 3CLpro inh 5, BoNT F protease -9, BJeLR viability 2, Anthrax LF inh2 2, BoNT-A LC inh2 -7 and Bead autofluor 21966*.
CCC(C)NC(=O)CSc1ccc(S(=O)(=O)N(C)C2CCCCC2)cn1 (configuration not stated) was read as BoNT F protease -1, Anthrax LF inh2 1, BoNT-A LC inh2 2 and Bead autofluor 5611.
For O=C(Nc1nc(-c2ccc(Cl)cc2)cs1)C1CCCO1 (configuration not stated) the results were SARS 3CLpro inh -3, BoNT F protease -2, BJeLR viability 3, Anthrax LF inh2 -2, BoNT-A LC inh2 1 and Bead autofluor 2343.
